{"source": "PubChem BioAssay (NCI)", "key": {"[1]": {"experiment": "NCI Yeast Anticancer Drug Screen. Data for the rad52 strain (AID 147);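 further: 0% = growth of vehicle-treated control cultures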", "conditions": "S. cerevisiae rad52 mutant growth inhibition, stronger effect = higher value", "method_in_brief": "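Screen used a yeast mutant impaired in DNA repair. After compound exposure, growth was measured. Values reflect inhibition compared with vehicle-treated cells.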"}, "[2]": {"experiment": "NCI Yeast Anticancer Drug Screen. Data for the wt1 strain (AID 149);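 further: 0% = growth of vehicle-treated wt1 cultures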", "conditions": "S. cerevisiae wt1 strain (SPY 50644) growth inhibition, stronger effect = higher value", "method_in_brief": "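The wt1 strain was treated with compounds, and growth was compared with vehicle-treated cultures to give inhibition.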"}, "[3]": {"experiment": "NCI Yeast Anticancer Drug Screen. Data for the rad50EPP+ strain (AID 151);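 further: 0% = growth of vehicle-treated control cultures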", "conditions": "S. cerevisiae rad50 mutant strain, stronger effect = higher value", "method_in_brief": "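Exposing the rad50EPP+ strain to each compound, growth was compared with vehicle-only cultures to give inhibition.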"}, "[4]": {"experiment": "NCI Yeast Anticancer Drug Screen. Data for the mgt1 strain (AID 153)", "conditions": "S. cerevisiae mgt1 mutant growth inhibition, stronger effect = higher value", "method_in_brief": "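Genetically defined yeast (mgt1) treated with compound; inhibition of growth expressed against vehicle-treated controls.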"}, "[5]": {"experiment": "NCI Yeast Anticancer Drug Screen. Data for the rad50 strain (AID 155);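 further: 0% = growth of vehicle-only cultures of the same strain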", "conditions": "S. cerevisiae rad50 strain growth inhibition, stronger effect = higher value", "method_in_brief": "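Cells are treated with compound, grown, and their growth is then scored against vehicle-only cultures of the same repair-deficient yeast strain.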"}, "[6]": {"experiment": "NCI Yeast Anticancer Drug Screen. Data for the mec2-1 strain (AID 157)", "conditions": "S. cerevisiae mec2-1 strain, stronger effect = higher value", "method_in_brief": "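Readout is yeast growth inhibition, normalised to vehicle-treated controls, in the mec2-1 strain exposed to compound.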"}, "[7]": {"experiment": "NCI Yeast Anticancer Drug Screen. Data for the rad14 strain (AID 159);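 further: 0% = growth of vehicle-treated control cultures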", "conditions": "S. cerevisiae rad14 strain growth inhibition, stronger effect = higher value", "method_in_brief": "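Readout: yeast growth inhibition, referenced to vehicle-only cultures. Strain bears a defined alteration in DNA damage repair.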"}, "[8]": {"experiment": "NCI Yeast Anticancer Drug Screen. Data for the sgs1 mgt1 strain (AID 161);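 further: 0% = growth of cultures given vehicle only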", "conditions": "S. cerevisiae sgs1 mgt1 strain, stronger effect = higher value", "method_in_brief": "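Percent growth inhibition was derived by comparing compound-exposed mutant yeast with vehicle-exposed cultures. The strain carries alterations in DNA damage repair.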"}, "[9]": {"experiment": "NCI Yeast Anticancer Drug Screen. Data for the CLN2oe strain (AID 163);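 further: 0% = growth of vehicle-only control cultures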", "conditions": "S. cerevisiae CLN2oe strain, stronger effect = higher value", "method_in_brief": "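Values reflect how much compound exposure reduced yeast growth, referenced to vehicle-exposed cells. Assay organism is a strain with a defined genetic change affecting cell-cycle control.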"}, "[10]": {"experiment": "NCI Yeast Anticancer Drug Screen. Data for the bub3 strain (AID 167)", "conditions": "S. cerevisiae bub3 mutant strain, stronger effect = higher value", "method_in_brief": "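Part of a panel of yeast mutants defective in DNA damage repair or cell cycle regulation. Each strain is grown with compound, and inhibition is calculated relative to solvent-treated cultures.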"}, "[11]": {"experiment": "NCI Yeast Anticancer Drug Screen. Data for the wt2 strain (AID 169);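 further: 0% = growth of vehicle-treated yeast cultures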", "conditions": "S. cerevisiae wt2 strain growth inhibition, stronger effect = higher value", "method_in_brief": "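Values express reduction in yeast growth under compound treatment, referenced to vehicle-treated cells.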"}, "[12]": {"experiment": "NCI Yeast Anticancer Drug Screen. Data for the mlh1 strain (AID 171);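 further: 0% = growth of vehicle-treated control cultures of the same strain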", "conditions": "S. cerevisiae mlh1 strain growth inhibition, stronger effect = higher value", "method_in_brief": "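Steps: expose the defined-mutant yeast strain to compound; expose a parallel culture to vehicle; measure growth; express compound effect as inhibition relative to the vehicle culture.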"}, "[13]": {"experiment": "NCI Yeast Anticancer Drug Screen. Data for the sgs1 strain (AID 173);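 further: 0% = growth of vehicle-only control cultures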", "conditions": "S. cerevisiae sgs1 mutant, stronger effect = higher value", "method_in_brief": "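Treat defined-mutant yeast with compound; measure growth; calculate inhibition relative to vehicle-treated cells.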"}, "[14]": {"experiment": "NCI Yeast Anticancer Drug Screen. Data for the mlh1 rad18 strain (AID 175)", "conditions": "S. cerevisiae mlh1 rad18 strain growth inhibition, stronger effect = higher value", "method_in_brief": "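Test agents were incubated with a yeast strain of defined genotype (DNA damage repair defect). Inhibition of growth was derived by comparison with vehicle-exposed cultures.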"}, "[15]": {"conditions": "at 5.0 µM (retest, dose inferred, filed as 0.5)"}, "[16]": {"conditions": "at 50.0 µM (retest, dose inferred, filed as 5.0)"}}, "note": "Compounds without any hit were thinned out: in the full panel of roughly 79,000, 15% have a hit. Values without a mark were called inactive. Activity calls are given as the source filed them. No stated cut-off is given here; in the data, active means growth inhibition above about 70%; inactive means the rest.", "data": [{"smiles": "CCOC(=O)/C(=C\\c1cccc(C)c1)C(C)=O", "values": [{"measurement": "growth inhibition", "setting": "[1]; at 1.2 µM", "value": -3, "unit": "%"}, {"measurement": "growth inhibition", "setting": "[1]; at 3.7 µM", "value": 10, "unit": "%"}, {"measurement": "growth inhibition", "setting": "[1]; at 11.0 µM", "value": 67, "unit": "%"}, {"measurement": "growth inhibition", "setting": "[1]; at 33.0 µM", "value": "91% (active)"}, {"measurement": "growth inhibition", "setting": "[1]; at 100.0 µM", "value": "99% (active)"}, {"measurement": "growth inhibition", "setting": "[2]; at 1.2 µM", "value": -37, "unit": "%"}, {"measurement": "growth inhibition", "setting": "[2]; at 3.7 µM", "value": -15, "unit": "%"}, {"measurement": "growth inhibition", "setting": "[2]; at 11.0 µM", "value": 29, "unit": "%"}, {"measurement": "growth inhibition", "setting": "[2]; at 33.0 µM", "value": "88% (active)"}, {"measurement": "growth inhibition", "setting": "[2]; at 100.0 µM", "value": "98% (active)"}, {"measurement": "growth inhibition", "setting": "[3]; at 1.2 µM", "value": 48, "unit": "%"}, {"measurement": "growth inhibition", "setting": "[3]; at 3.7 µM", "value": 31, "unit": "%"}, {"measurement": "growth inhibition", "setting": "[3]; at 11.0 µM", "value": 60, "unit": "%"}, {"measurement": "growth inhibition", "setting": "[3]; at 33.0 µM", "value": "91% (active)"}, {"measurement": "growth inhibition", "setting": "[3]; at 100.0 µM", "value": "99% (active)"}, {"measurement": "growth inhibition", "setting": "[4]; at 1.2 µM", "value": -2, "unit": "%"}, {"measurement": "growth inhibition", "setting": "[4]; at 3.7 µM", "value": 3, "unit": "%"}, {"measurement": "growth inhibition", "setting": "[4]; at 11.0 µM", "value": 58, "unit": "%"}, {"measurement": "growth inhibition", "setting": "[4]; at 33.0 µM", "value": "91% (active)"}, {"measurement": "growth inhibition", "setting": "[4]; at 100.0 µM", "value": "99% (active)"}, {"measurement": "growth inhibition", "setting": "[5]; at 1.2 µM", "value": -13, "unit": "%"}, {"measurement": "growth inhibition", "setting": "[5]; at 3.7 µM", "value": -8, "unit": "%"}, {"measurement": "growth inhibition", "setting": "[5]; [15]", "value": 20, "unit": "%"}, {"measurement": "growth inhibition", "setting": "[5]; at 11.0 µM", "value": 58, "unit": "%"}, {"measurement": "growth inhibition", "setting": "[5]; at 33.0 µM", "value": "89% (active)"}, {"measurement": "growth inhibition", "setting": "[5]; [16]", "value": "91% (active)"}, {"measurement": "growth inhibition", "setting": "[5]; at 50.0 µM", "value": "92.3% (active)"}, {"measurement": "growth inhibition", "setting": "[5]; at 100.0 µM", "value": "98% (active)"}, {"measurement": "growth inhibition", "setting": "[6]; at 1.2 µM", "value": 0, "unit": "%"}, {"measurement": "growth inhibition", "setting": "[6]; at 3.7 µM", "value": 3, "unit": "%"}, {"measurement": "growth inhibition", "setting": "[6]; [15]", "value": -5, "unit": "%"}, {"measurement": "growth inhibition", "setting": "[6]; at 11.0 µM", "value": "71% (active)"}, {"measurement": "growth inhibition", "setting": "[6]; at 33.0 µM", "value": "95% (active)"}, {"measurement": "growth inhibition", "setting": "[6]; [16]", "value": "96% (active)"}, {"measurement": "growth inhibition", "setting": "[6]; at 50.0 µM", "value": "93.5% (active)"}, {"measurement": "growth inhibition", "setting": "[6]; at 100.0 µM", "value": "100% (active)"}, {"measurement": "growth inhibition", "setting": "[7]; at 1.2 µM", "value": -6, "unit": "%"}, {"measurement": "growth inhibition", "setting": "[7]; at 3.7 µM", "value": -7, "unit": "%"}, {"measurement": "growth inhibition", "setting": "[7]; at 11.0 µM", "value": 38, "unit": "%"}, {"measurement": "growth inhibition", "setting": "[7]; at 33.0 µM", "value": "93% (active)"}, {"measurement": "growth inhibition", "setting": "[7]; at 100.0 µM", "value": "99% (active)"}, {"measurement": "growth inhibition", "setting": "[8]; [15]", "value": 19, "unit": "%"}, {"measurement": "growth inhibition", "setting": "[8]; [16]", "value": "94% (active)"}, {"measurement": "growth inhibition", "setting": "[8]; at 50.0 µM", "value": "92.5% (active)"}, {"measurement": "growth inhibition", "setting": "[9]; at 1.2 µM", "value": 11, "unit": "%"}, {"measurement": "growth inhibition", "setting": "[9]; at 3.7 µM", "value": 4, "unit": "%"}, {"measurement": "growth inhibition", "setting": "[9]; at 11.0 µM", "value": 55, "unit": "%"}, {"measurement": "growth inhibition", "setting": "[9]; at 33.0 µM", "value": "92% (active)"}, {"measurement": "growth inhibition", "setting": "[9]; at 100.0 µM", "value": "99% (active)"}, {"measurement": "growth inhibition", "setting": "[10]; at 1.2 µM", "value": 1, "unit": "%"}, {"measurement": "growth inhibition", "setting": "[10]; at 3.7 µM", "value": 14, "unit": "%"}, {"measurement": "growth inhibition", "setting": "[10]; [15]", "value": 55, "unit": "%"}, {"measurement": "growth inhibition", "setting": "[10]; at 11.0 µM", "value": "89% (active)"}, {"measurement": "growth inhibition", "setting": "[10]; at 33.0 µM", "value": "97% (active)"}, {"measurement": "growth inhibition", "setting": "[10]; [16]", "value": "96% (active)"}, {"measurement": "growth inhibition", "setting": "[10]; at 50.0 µM", "value": "90.2% (active)"}, {"measurement": "growth inhibition", "setting": "[10]; at 100.0 µM", "value": "99% (active)"}, {"measurement": "growth inhibition", "setting": "[11]; at 1.2 µM", "value": 20, "unit": "%"}, {"measurement": "growth inhibition", "setting": "[11]; at 3.7 µM", "value": 23, "unit": "%"}, {"measurement": "growth inhibition", "setting": "[11]; at 11.0 µM", "value": 69, "unit": "%"}, {"measurement": "growth inhibition", "setting": "[11]; at 33.0 µM", "value": "92% (active)"}, {"measurement": "growth inhibition", "setting": "[11]; at 100.0 µM", "value": "99% (active)"}, {"measurement": "growth inhibition", "setting": "[12]; at 1.2 µM", "value": 13, "unit": "%"}, {"measurement": "growth inhibition", "setting": "[12]; at 3.7 µM", "value": 18, "unit": "%"}, {"measurement": "growth inhibition", "setting": "[12]; at 11.0 µM", "value": "80% (active)"}, {"measurement": "growth inhibition", "setting": "[12]; at 33.0 µM", "value": "95% (active)"}, {"measurement": "growth inhibition", "setting": "[12]; at 100.0 µM", "value": "98% (active)"}, {"measurement": "growth inhibition", "setting": "[13]; at 1.2 µM", "value": 22, "unit": "%"}, {"measurement": "growth inhibition", "setting": "[13]; at 3.7 µM", "value": 51, "unit": "%"}, {"measurement": "growth inhibition", "setting": "[13]; at 11.0 µM", "value": "84% (active)"}, {"measurement": "growth inhibition", "setting": "[13]; at 33.0 µM", "value": "94% (active)"}, {"measurement": "growth inhibition", "setting": "[13]; at 100.0 µM", "value": "98% (active)"}, {"measurement": "growth inhibition", "setting": "[14]; [15]", "value": 15, "unit": "%"}, {"measurement": "growth inhibition", "setting": "[14]; [16]", "value": "94% (active)"}, {"measurement": "growth inhibition", "setting": "[14]; at 50.0 µM", "value": "90.4% (active)"}]}]}
